Only some compounds are listed: those with a hit (about 1.7% of all), similar ones and a draw of the others.
BJeLR lethal: BJeLR cell viability loss | BJeLR (HRASV12) viability, CellTiter-Glo ATP luminescence, 48 h | inhibition, % (concentration not given with the values) | 0.17% of 300,000 active; in the data active means inhibition above about 50%; inconclusive means no clear call, values can overlap the other calls
SSB-PriA inh: K. pneumoniae PriA-SSBct interaction inhibition. AlphaScreen SSBct-PriA binding, biotinylated peptide. inhibition, % at 33 µM. 0.6% of 430,000 active; in the data active means inhibition mostly above about 37%, no sharp cut-off; inactive means mostly below about 20%;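 further: plate controls were negative control peptide for no effect and reference peptide for full effect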
Yp Topo-I inh: Y. pestis Topo-I inhibition via cleavage products; Y. pestis Topo-I cleavage product accumulation, plate reader; activity, % at 10 µM; 0.064% of 360,000 active; AID 504884; in the data active means activity above about 50%, passing the limit was not always enough; inconclusive means no clear call, values can overlap the other calls
PrP 5UTR inh: inhibition of PrP 5' UTR reporter expression. 0.35% of 340,000 active. cell-based PrP 5' UTR mRNA reporter, plate reader. AID 488862. inhibition, % (no concentration beside the values); in the data active means inhibition above about 52%; further: 0 = median of the neutral control wells
PrPC TRFRET: inhibitors of human cell surface prion protein PrPC; P04156; TR-FRET read-out; inhibition, % at 13.8 µM; 0.43% of 370,000 active; in the data active means inhibition above about 24%; further: 0% = median of the test wells and 100% = reference compound wells
PfHsp40 yeast: rescue of PfHsp40-mediated yeast toxicity | S. cerevisiae expressing PfHsp40, growth rescue, ATP luminescence | growth rescue, % at 12.5 µM | 0.68% of 340,000 active | AID 504582; in the data active means growth rescue above about 28%, passing the limit was not always enough; inconclusive means no clear call, values can overlap the other calls;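 further: yeast W303a lacking pdr1 and pdr3 grown in galactose medium; growth measured after three days at 30 °C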
* marks the source's active call; other numbers are inactive results; ? = inconclusive; . = no result shown.

SMILES	BJeLR lethal	SSB-PriA inh	Yp Topo-I inh	PrP 5UTR inh	PrPC TRFRET	PfHsp40 yeast
COc1ccc(Cc2nc(-c3ccc(Cl)cc3)no2)cc1	-8	-63	4	-46	10	-1
Cc1ccc([C@H]2C(C(=O)O)=CC[C@@H](c3cccc(Cl)c3)N2S(=O)(=O)c2ccc(C)cc2)cc1	.	-5	20	-9	-6	213*
COc1cn2c(cc1=O)C(=O)N(CCNC(=O)c1cnccn1)CC2	.	-17	.	.	.	.
COC(=O)c1ccc(C)c(Nc2nn3c(=O)c4cc5c(cc4nc3s2)OCO5)c1	.	-8	.	.	.	.
CCc1ccc(C(C)NC(=S)NCc2ccc(F)cc2)cc1 (stereo not drawn)	4	-5	13	10	-3	227*
Cc1csc(CN2CCN(C(=O)COc3ccc(Cl)cc3Cl)CC2)n1	.	-12	.	.	.	.
Cc1nsc(C(=O)NCCc2ccc(F)cc2)n1	.	-16	.	.	.	.
CC(C)CN=Cc1c(O)c([N+](=O)[O-])cc2oc3c(c12)CCCC3	3	2	-5	-8	-5	484*
O=c1[nH]c2ccc(NCc3ccccc3OCc3ccc(Cl)cc3)cc2[nH]1	1	92*	15	-10	1	3
COC(=O)Cn1c(=NC(=O)CSCC(=O)NC2CCCCC2)sc2cc(OC)ccc21	7	-8	-3	-14	.	-2
COc1ccc(NC(=O)COC(=O)CC23CC4CC(CC(C4)C2)C3)c([N+](=O)[O-])c1	-3	66*	40	-7	-7	3
Cc1n[nH]c(C)c1N=Nc1ccc(Br)cc1	7	22	-9	-50	11	242*
Nc1ccc2sc(C(F)(F)F)nc2c1	.	-4	.	.	.	.
C=C(C)COc1ccc(-c2[nH]ncc2-c2ccc(OC)c(OC)c2)c(O)c1	48	20	-2	-16	10	1
O=C(NCCn1cnc2ccsc2c1=O)c1cc(C2CC2)on1	.	38*	.	.	.	.
Cc1ccc(N2CCCS2(=O)=O)cc1NC(=O)C(=O)NCc1ccc2c(c1)OCO2	.	2	.	.	.	.
CN(C)S(=O)(=O)c1cccc(NC(=O)CSc2cccc3cccnc23)c1	2	65*	-1	-7	4	-1
O=C(CCc1csc(NC(=O)c2ccc(=O)[nH]c2)n1)Nc1ccc(F)c(Cl)c1	.	-6	.	.	.	.
COc1ccc(NC(=S)N/N=C2\CC(C)(C)Oc3ccc(O)cc32)cc1	-10	.	-9	-3	7	39*
Cc1cc(/C=N/n2cnnc2)c(C)n1-c1ccc(OCc2ccc(F)cc2)cc1	13	.	18	-30	21	103*
O=C(Nc1ccn(CCCN(CCCn2ccc(NC(=O)OCc3ccccc3)nc2=O)CCc2cc3ccccc3[nH]2)c(=O)n1)OCc1ccccc1	.	-2	77*	-20	-2	-1
O=C(COc1ccc2ccccc2c1)Nc1cccc(C(=O)Nc2ccccc2C(=O)O)c1	-9	8	3	-23	6	37*
COc1ccc(OC)c(Nc2nc(CC(=O)Nc3ccc(C)cc3)cs2)c1	.	31*	.	.	.	.
c1ccc(Nc2ccc(N3CCNCC3)nn2)nc1	.	56*	.	.	.	.
O=S(=O)(Cc1ccco1)C1CCN(S(=O)(=O)CCCOc2ccccc2)CC1	.	87*	.	.	.	.
SMILES	BJeLR lethal	SSB-PriA inh	Yp Topo-I inh	PrP 5UTR inh	PrPC TRFRET	PfHsp40 yeast
Cc1cccc(Nc2nc(N)c([N+](=O)[O-])c(N3CCCC(C)C3)n2)c1 (stereo not drawn)	14	38	27	-18	2	166*
CSc1ccccc1NC(=O)c1cc(S(=O)(=O)N(C)C)ccc1N1CCCC1	14	13	26	-4	6	-2
O=C(O)CC1S/C(=N\N=C2CCCCCC2)N(c2ccccc2)C1=O (stereo not drawn)	4	.	-1	-12	-1	-1
Nc1nc2c(Br)cccc2s1	.	-4	.	.	.	.
COc1ccc(N2CCN(c3ncnc4scc(-c5ccccc5)c34)CC2)cc1	-3	46*	37	-14	-6	3
O=C(Nc1ccn(CCCNCc2ccccc2)c(=O)n1)OCc1ccccc1	.	-5	27	-8	2	0
Cc1nnc(SCc2nc3scc(-c4ccccc4)c3c(=O)[nH]2)s1	-1	2	6	-21	4	2
O=C(CSc1ccc2ccccc2n1)NC1CC1	.	-12	0	-6	5	0
O=C(N/N=C/c1ccncc1)c1cc2ccccc2cc1O	-1	.	-12	-18	-2	187*
Cc1ccc2[nH]c3c(=O)n(CCC(=O)NCC(C)c4ccccc4)cnc3c2c1 (stereo not drawn)	.	-8	.	.	.	.
COc1cc([N+](=O)[O-])cc2sc(NC(=O)c3ccc(Br)cc3F)nc12	.	-18	.	.	.	.
